This is a sample that favours compounds with a hit; in the whole collection about 11% have one here.
VACV mCherry inh – inhibitors of vaccinia virus infection (mCherry reporter signal); Potency, µM (highest dose often 36.5 µM), without a hit: top-dose activity change, negative = inhibition, actives largely listed as inhibitors; AID 720579; 310,000 tested, 0.63% active; Vaccinia virus mCherry reporter infection, fluorescence; calls by dose curve; tested in A549 cells; also: % is scaled to controls: 0 for no effect and ±100 for the full control effect; nearly all actives have a fitted effect of over 35% in size
NS1 inh – influenza NS1 inhibition; Potency, µM (doses to about 46.1 µM), for the others: at the top dose activity, positive = more growth; AID 2326; 270,000 tested, 0.4% active; calls by dose curve; also: actives are rising curves; nearly all actives have a fitted effect of over 50% in size
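A cell-based growth assay was used: compounds that relieve NS1-induced slow growth of budding yeast raise OD600. Assay medium was yeast nitrogen base with ammonium sulphate and -URA supplement, pH 6.0, with 2% galactose.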
Pf growth 48h – inhibits P. falciparum growth in the first generation, 48 h | 310,000 tested, 5.9% active | P. falciparum luciferase growth in erythrocytes, 48 h | AID 504832 | Potency, µM (titrated, usually from 28.7 µM), inactives show at the top dose activity change, negative = inhibition, usual class: inhibitors; also: % is scaled to controls: 0 for no effect and ±100 for the full control effect
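Cell-based growth assay: transgenic P. falciparum expressing firefly luciferase, cultured in red cells within RPMI 1640 containing 0.5% w/v Albumax, 24 mM bicarbonate and gentamycin. A drop in luciferase activity indicates inhibition.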
Vaccinia Venus – inhibitors of vaccinia virus (Venus reporter); Vaccinia virus Venus reporter expression, fluorescence; Potency, µM (doses to about 36.5 µM), for the others: top-dose activity change, negative = inhibition, actives largely listed as inhibitors; 330,000 tested, 0.46% active; AID 720580; calls by dose curve; tested in A549 cells; also: % is scaled to controls: 0 for no effect and ±100 for the full control effect; nearly all actives have a fitted effect of over 30% in size
HCV inh – inhibitors of hepatitis C virus infection | Potency, µM (titrated, usually from 41.8 µM), for the others: top-dose activity change, negative = inhibition, actives largely listed as inhibitors | 340,000 tested, 3.4% active | Huh7.5.1 HCVcc-Cre infection, luciferase reporter, 44 h | AID 651820; also: % is scaled to controls: 0 for no effect and ±100 for the full control effect
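Infectious HCVcc-Cre (~0.5 moi) was added to cells just after compound, with cells seeded 4 h earlier at 1,000 per well. Luciferase activity after 44 h culture reported infection; substrate was incubated 15 min at room temperature before reading.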
Pf growth 96h – P. falciparum growth inhibition at 96 hour, primary screen for plastid delayed-death inhibitors. P. falciparum luciferase reporter growth, 96 h. Potency, µM (doses to about 28.7 µM), for the others: at the top dose activity change, negative = inhibition, most hits filed as inhibitors. 320,000 tested, 6.9% active. AID 504834; also: % is scaled to controls: 0 for no effect and ±100 for the full control effect
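Two-generation exposure (96 h) targets delayed-death phenotype. Reporter parasites carrying integrated firefly luciferase, in red cells at 2% hematocrit and 0.05% parasitemia final, kept at 37 C, 5% CO2; luminescence loss indicates inhibition.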
Active calls of the source: *; i = inactive; ? = inconclusive; nt = not tested or not shown; [ ] = dose if it differs, or a comment. Unless noted, calls follow the shape of the dose curve; as a rule, active = well fitted inhibition curve with a large enough effect; inconclusive = small, poorly fitted or top-dose-only effect, or another doubt; inactive = no such curve, though single readings can be large or run the other way. Potency is read from the fitted curve at half-maximal effect.

SMILES	VACV mCherry inh	NS1 inh	Pf growth 48h	Vaccinia Venus	HCV inh	Pf growth 96h
CN(C)c1ccc(NC(=O)/C=C/c2c(Cl)cccc2Cl)cc1	28.2µM*	17.1%	49.2%	6.3%	?	3.2%
Cn1c(NC(=O)C[n+]2cc(-c3ccccc3)n3c2CCC3)cc(=O)n(C)c1=O	-13.5%	0.5%	2.62µM*	0.4%	3.1%	0.828µM*
COc1ccc(/C=C2\Sc3ccc(C(=O)N4CCOCC4)cc3N(C)C2=O)cc1	nt	9.7%	-17.9%	nt	-20.7%	?
O=C(NCC1COc2ccccc2O1)C1CCCN(S(=O)(=O)c2cccc3cccnc23)C1 (stereo not drawn)	-13.1%	-41.3%	nt	-9.6%	?	-46.4%
O=C(CCN1C(=O)c2ccccc2S1(=O)=O)NCc1ccco1	-6.5%	3.5%	18.1%	-0.4%	-1.6%	11.7µM*
COC(=O)C1=NN(C(C)(C)CC(C)=O)C2C(=O)N(C3CCCCC3)C(=O)C12 (stereo not drawn)	nt	-1.9%	-22.5%	nt	-4.6%	1.1%
Cc1ccc(NC(=O)Cc2nn(C)c(=O)c3ccccc23)cc1F	i	0.2%	-44.1%	-3.8%	?	?
C[n+]1cccc2c(Br)ccc([O-])c21	-7.5%	2.4%	?	15.1%	8.4%	2.33µM*
CCOC(=O)c1cccc(-[n+]2c(-c3ccccc3)cc(-c3ccccc3)cc2-c2ccccc2)c1	i	nt	1.85µM*	-26.5%	?	0.586µM*
CCOC(=O)c1cc2c(nc1C)-c1cc(Cl)cc(Cl)c1OC2O (stereo not drawn)	nt	6.0%	6.57µM*	nt	-22.5%	4.65µM*
COc1cc2nc(N3CCN(C(=O)C4CCCO4)CC3)nc(N)c2cc1OC (stereo not drawn)	-6.9%	5.4%	?	-22.3%	-15.7%[8.37 µM]	-11.8%
O=C1c2cccnc2C(=O)N1Cc1ccccc1	i	-8.1%	-7.8%	-3.4%	?	-39.2%
CC1CCCN(C(=O)c2cc3c(Cl)nc4ccccc4c3s2)C1 (stereo not drawn)	-11.0%	nt	nt	2.0%	nt	nt
CCOc1ccc(-n2cc(C(=O)Nc3cccc(Cl)c3)c3cc(OC)c(OC)cc3c2=O)cc1	-25.9%	20.9%	nt	-10.0%	-7.6%	45.4%
CC(=O)OC1CC(OC2C(O)CC(OC3C(O)CC(OC4CCC5(C)C(CCC6C5CCC5(C)C(C7=CC(=O)OC7)C(O)CC65O)C4)OC3C)OC2C)OC(C)C1OC1OC(CO)C(O)C(O)C1O (stereo not drawn)	0.282µM*	nt	nt	0.282µM*	?	nt
CN1CCN(C2Cc3ccccc3Sc3cc(C(F)(F)F)ccc32)CC1 (stereo not drawn)	?	nt	nt	-26.8%	11.2µM*	nt
COc1ccc(-c2nc(CS(=O)CC(=O)NC3CCCc4ccccc43)c(C)o2)cc1OC (stereo not drawn)	i	-15.7%	nt	-3.1%	?	?
Cc1ccc(NC=C(S(=O)(=O)c2ccccc2)S(=O)(=O)c2ccccc2)c(C)c1	i	14.3%	?	-17.5%	-2.1%	-17.0%
COc1ccc(CNC(=O)CCc2c(C)c3cc4c(C)coc4c(C)c3oc2=O)cc1OC	-20.0%	nt	nt	-23.9%	nt	nt
CCCCOc1ccc(C(=O)NCC2(c3ccccc3)CCOCC2)cc1	nt	-36.6%	?	nt	4.9%	10.4µM*
CN(C)S(=O)(=O)c1cccc(NC(=O)c2cccc(S(=O)(=O)N3CCCCCC3)c2)c1	-26.7%	nt	13.1µM*	?	7.94µM*	4.65µM*
FC(F)(F)c1cccc(Nc2nc3nonc3nc2Nc2ccc(Cl)cc2)c1	2µM*	nt	nt	1.78µM*	nt	nt
Cc1ccc(Nc2ncc(C(=O)NCCCN3CCN(C)CC3)c3ccccc23)cc1Cl	-18.8%	0.2%	?	-12.7%	10µM*	-12.3%
CCN1CCN(c2cc(C)c3cc(NC(=S)N4CCCC4)ccc3n2)CC1	-23.4%	1.0%	-10.8%	?	-26.2%	0.2%
NC(=O)CSc1nc2ccccc2c(=O)n1CCc1ccccc1	-7.6%	-5.8%	10.6%	-0.3%	-15.9%	5.86µM*
SMILES	VACV mCherry inh	NS1 inh	Pf growth 48h	Vaccinia Venus	HCV inh	Pf growth 96h
C=CC(=O)N1C/C(=C/c2ccccc2)C(=O)/C(=C\c2ccccc2)C1	?	nt	nt	8.91µM*	6.31µM*	nt
Cc1ccc(-n2nnnc2-c2cnc3ccc(Cl)cc3c2-c2ccccc2)cc1	nt	12.9%	?	nt	10µM*	?
COC(=O)[C@H](C)NC(=O)Nc1cccc(C)c1	nt	-9.1%	20.6%	-6.4%	4.4%	38.1%
Cc1cccc(OCC(=O)Nc2ccc(N3CCN(S(C)(=O)=O)CC3)cc2)c1C	-7.1%	6.2%	0.7%	-8.0%	25.9%	?
CN(C)/C=C/C(=O)c1ccc2noc(-c3ccc(F)cc3)c2c1	-6.4%	4.7%	-28.8%	-24.0%	?	8.8%
Cc1cccc(Cn2c(NCC(C)O)nc3c2c(=O)n(C)c(=O)n3C)c1 (stereo not drawn)	nt	-5.4%	-9.5%	-41.4%	4.47µM*	nt
COc1ccc(NC(=O)CSc2nc3ccccc3cc2Cc2ccccc2)cc1	-6.4%	2.5%	?	-14.0%	-11.5%	?
COc1ccccc1CNC(=O)CCC(=O)N1CCOc2ccc(Cl)cc21	-25.1%	-11.8%	-5.8%	-22.5%	-25.4%	?
CCc1nc2c(OCc3ccc(OC)cc3)cccn2c1N(C)C(=O)C(C)C	i	nt	nt	-22.4%	nt	nt
CC(=O)Oc1ccc(C)cc1	nt	nt	-12.6%	nt	nt	-15.1%
CCOc1ccc(NC(=O)[C@@H]2CCCN2C(=O)c2cccs2)cc1S(=O)(=O)N1CCCCC1	i	nt	?	-10.6%	0.5%	9.28µM*
O=P(c1ccccc1)(c1ccccc1)C(O)c1ccco1 (stereo not drawn)	3.0%	4.2%	nt	-3.9%	5.2%	67.6%
Cc1ccc(NC(=O)COC(=O)c2ccco2)cc1C	-8.2%	nt	-4.8%	-1.4%	2.0%	-10.4%
CCN(CC)CCOCCOC(=O)C1(c2ccccc2)CCCC1	-11.8%	0.3%	3.01µM*	-25.9%	-48.0%	3.38µM*
COc1ccc(NC(=S)N(CCC(C)C)C2CCN(C(C)C)CC2)cc1Cl	-20.7%	-11.1%	?	-22.2%	3.98µM*	?
Cc1nn(C)c(C)c1S(=O)(=O)N1CCC(C(=O)NC2CCCCC2)CC1	1.0%	-5.1%	5.1%	9.1%	24.1%	9.28µM*
COc1cccc(-c2nc(-c3ccccc3)c(-c3ccccc3)[nH]2)c1OCC(=O)O	nt	?	?	nt	0.7%	182.9%
N#Cc1c(N2C(=O)c3ccc(C(=O)O)cc3C2=O)sc2c1CCCC2	-22.2%	17.6%	161.9%	-19.9%	30.9%	-19.8%
CC(=O)c1c(C)[nH]c(C(=O)CN2CCN(S(=O)(=O)c3ccccc3[N+](=O)[O-])CC2)c1C	nt	nt	?	nt	?	10.4µM*
CCN(CC)CCCCCC(=O)Nc1ccccc1C(=O)Nc1ccccc1	-12.9%	-1.4%	10.1%	-7.2%	2.5%	10.4µM*

Compound activity as filed in PubChem BioAssay.
